This is part of a sample that, as a whole, favours compounds with a hit. Of some 79,000 tested, about 15% had one in any assay. The source made the active and inactive calls. No stated cut-off is given here; in the data, active means growth inhibition above about 70%; inactive means the rest.
Tests used:
[1] = NCI Yeast Anticancer Drug Screen. Data for the wt1 strain (AID 149);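 further: 0% = growth of vehicle-treated wt1 cultures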; conditions: S. cerevisiae wt1 strain (SPY 50644) growth inhibition, active compounds read high
How it was run: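 Each compound is tested on wt1 yeast and the loss of growth versus vehicle gives the inhibition value.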

[2] = NCI Yeast Anticancer Drug Screen. Data for the rad50EPP+ strain (AID 151);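 further: 0% = growth of vehicle-treated control cultures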; conditions: S. cerevisiae rad50 mutant strain, active compounds read high
How it was run: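 Vehicle-normalised growth inhibition; rad50EPP+ yeast strain, altered in DNA damage repair, compound-treated.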

[3] = NCI Yeast Anticancer Drug Screen. Data for the mgt1 strain (AID 153); conditions: S. cerevisiae mgt1 mutant growth inhibition, active compounds read high
How it was run: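 Vehicle-normalized growth inhibition is determined in mgt1 yeast, a strain selected for a defined alteration in DNA repair or cell cycle control.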

[4] = NCI Yeast Anticancer Drug Screen. Data for the rad50 strain (AID 155);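 further: 0% = growth of vehicle-only cultures of the same strain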; conditions: S. cerevisiae rad50 strain growth inhibition, active compounds read high
How it was run: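 Vehicle-treated cultures provide the reference for the growth inhibition reported for compound-exposed, repair-deficient yeast.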

[5] = NCI Yeast Anticancer Drug Screen. Data for the mec2-1 strain (AID 157); conditions: S. cerevisiae mec2-1 strain, active compounds read high
How it was run: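 Mutant yeast (mec2-1) grown with compound; growth inhibition relative to vehicle control reported.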

[6] = NCI Yeast Anticancer Drug Screen. Data for the rad14 strain (AID 159);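 further: 0% = growth of vehicle-treated control cultures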; conditions: S. cerevisiae rad14 strain growth inhibition, active compounds read high
How it was run: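 Inhibition of growth is reported for a repair-deficient yeast mutant following compound treatment, calculated relative to cultures that received vehicle.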

[7] = NCI Yeast Anticancer Drug Screen. Data for the sgs1 mgt1 strain (AID 161);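 further: 0% = growth of cultures given vehicle only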; conditions: S. cerevisiae sgs1 mgt1 strain, active compounds read high
How it was run: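 This yeast growth screen uses a strain with defined DNA-repair lesions; compound-treated growth is compared with vehicle-treated growth.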

[8] = NCI Yeast Anticancer Drug Screen. Data for the CLN2oe strain (AID 163);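 further: 0% = growth of vehicle-only control cultures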; conditions: S. cerevisiae CLN2oe strain, active compounds read high
How it was run: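 Compounds are applied to yeast harbouring a defined cell-cycle control change; reduced growth compared with vehicle-treated controls gives the value.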

[9] = NCI Yeast Anticancer Drug Screen. Data for the cln2 rad14 strain (AID 165);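 further: 0% = growth equal to vehicle treated cultures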; conditions: S. cerevisiae cln2 rad14 strain, active compounds read high
How it was run: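 Readout is yeast growth inhibition versus vehicle-treated controls, using a strain with cln2 and rad14 alterations exposed to compound.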

[10] = NCI Yeast Anticancer Drug Screen. Data for the bub3 strain (AID 167); conditions: S. cerevisiae bub3 mutant strain, active compounds read high
How it was run: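 Mutant yeast screening strain plus compound; vehicle-treated cultures serve as the 0% inhibition reference.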

[11] = NCI Yeast Anticancer Drug Screen. Data for the wt2 strain (AID 169); conditions: S. cerevisiae wt2 strain growth inhibition, active compounds read high
How it was run: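 Against vehicle-treated controls, the growth of yeast exposed to each compound was compared, and the inhibition was recorded.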

[12] = NCI Yeast Anticancer Drug Screen. Data for the mlh1 strain (AID 171);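 further: 0% = growth of vehicle-treated control cultures of the same strain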; conditions: S. cerevisiae mlh1 strain growth inhibition, active compounds read high
How it was run: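 Measured: yeast growth. Reference: vehicle-treated controls. Organism: strain with a defined alteration affecting DNA damage repair or cell cycle control, treated with compound.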

[13] = NCI Yeast Anticancer Drug Screen. Data for the sgs1 strain (AID 173);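 further: 0% = growth of vehicle-only control cultures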; conditions: S. cerevisiae sgs1 mutant, active compounds read high
How it was run: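 Each compound was added to cultures of the altered yeast strain. Growth was recorded, and inhibition was derived by comparison with vehicle controls.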

[14] = NCI Yeast Anticancer Drug Screen. Data for the mlh1 rad18 strain (AID 175); conditions: S. cerevisiae mlh1 rad18 strain growth inhibition, active compounds read high
How it was run: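 Genetically defined yeast (DNA repair-deficient) exposed to compounds; growth inhibition determined relative to vehicle.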

[15] = NCI Yeast Anticancer Drug Screen. Data for the rad18 strain (AID 177); conditions: S. cerevisiae rad18 mutant growth inhibition, active compounds read high
How it was run: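 Vehicle-treated cultures served as the baseline for scoring compound-induced growth inhibition in DNA-repair-mutant yeast.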

[16] = at 5.0 µM (retest, dose inferred, filed as 0.5)
[17] = at 50.0 µM (retest, dose inferred, filed as 5.0)

Measured: growth inhibition

COc1cc(NCCCCCNC(C)C)c2ncccc2c1Cl
inactive: [1]; at 1.2 µM -2% | [1]; at 3.7 µM 3% | [1]; at 11.0 µM 1% | [1]; at 33.0 µM 2% | [1]; at 100.0 µM -8% | [2]; at 1.2 µM 1% | [2]; at 3.7 µM -1% | [2]; at 11.0 µM 1% | [2]; at 33.0 µM 9% | [2]; at 100.0 µM 13% | [3]; at 1.2 µM -5% | [3]; at 3.7 µM -3% | [3]; at 11.0 µM 1% | [3]; at 33.0 µM 3% | [3]; at 100.0 µM 33% | [4]; at 1.2 µM -1% | [4]; at 3.7 µM 2% | [4]; [16] 8% | [4]; at 11.0 µM 4% | [4]; at 33.0 µM 7% | [4]; [17] 12% | [4]; at 50.0 µM 49.7% | [4]; at 100.0 µM 24% | [5]; at 1.2 µM -1% | [5]; at 3.7 µM 2% | [5]; [16] -3% | [5]; at 11.0 µM 3% | [5]; at 33.0 µM 4% | [5]; [17] 13% | [5]; at 50.0 µM 6.65% | [5]; at 100.0 µM 10% | [6]; at 1.2 µM 0% | [6]; at 3.7 µM 5% | [6]; at 11.0 µM 15% | [6]; at 33.0 µM 24% | [6]; at 100.0 µM 24% | [7]; [16] 5% | [7]; [17] 28% | [7]; at 50.0 µM 52.5% | [8]; at 1.2 µM 0% | [8]; at 3.7 µM -6% | [8]; at 11.0 µM 6% | [8]; at 33.0 µM 14% | [8]; at 100.0 µM 36% | [9]; [16] 8% | [9]; [17] 41% | [9]; at 50.0 µM 26.8% | [10]; at 1.2 µM -2% | [10]; at 3.7 µM -1% | [10]; [16] 6% | [10]; at 11.0 µM 3% | [10]; at 33.0 µM 11% | [10]; [17] 38% | [10]; at 50.0 µM 36.5% | [10]; at 100.0 µM 25% | [11]; at 1.2 µM -2% | [11]; at 3.7 µM -1% | [11]; at 11.0 µM 0% | [11]; at 33.0 µM 7% | [11]; at 100.0 µM 6% | [12]; at 1.2 µM -1% | [12]; at 3.7 µM -1% | [12]; at 11.0 µM 1% | [12]; at 33.0 µM 7% | [12]; at 100.0 µM 15% | [13]; at 1.2 µM -1% | [13]; at 3.7 µM -2% | [13]; at 11.0 µM 3% | [13]; at 33.0 µM 13% | [13]; at 100.0 µM 23% | [14]; [16] 5% | [14]; [17] 38% | [14]; at 50.0 µM 56.8% | [15]; at 1.2 µM -1% | [15]; at 3.7 µM -4% | [15]; at 11.0 µM -1% | [15]; at 33.0 µM 5% | [15]; at 100.0 µM 13%

COc1ccc(C(=O)NCCN(C)C)c2nc3ccccc3cc12
inactive: [1]; at 1.2 µM -11% | [1]; at 3.7 µM 21% | [1]; at 11.0 µM -2% | [1]; at 33.0 µM -6% | [1]; at 100.0 µM 39% | [2]; at 1.2 µM 13% | [2]; at 3.7 µM 46% | [2]; at 11.0 µM 63% | [3]; at 1.2 µM 7% | [3]; at 3.7 µM 19% | [3]; at 11.0 µM 14% | [3]; at 33.0 µM 17% | [3]; at 100.0 µM 67% | [4]; at 1.2 µM 45% | [5]; at 1.2 µM 18% | [5]; at 3.7 µM 17% | [5]; [16] 14% | [5]; at 11.0 µM 18% | [5]; at 33.0 µM 30% | [5]; [17] 59% | [6]; at 1.2 µM 7% | [6]; at 3.7 µM 3% | [6]; at 11.0 µM -9% | [6]; at 33.0 µM 10% | [6]; at 100.0 µM 57% | [7]; [16] 18% | [7]; [17] 39% | [7]; at 50.0 µM 30.6% | [8]; at 1.2 µM 29% | [8]; at 3.7 µM 26% | [8]; at 11.0 µM 29% | [8]; at 33.0 µM 41% | [9]; [16] 17% | [9]; [17] 25% | [9]; at 50.0 µM 10.7% | [10]; at 1.2 µM 12% | [10]; at 3.7 µM 11% | [10]; [16] 22% | [10]; at 11.0 µM 9% | [10]; at 33.0 µM 9% | [10]; [17] 36% | [10]; at 50.0 µM -31.9% | [10]; at 100.0 µM 41% | [11]; at 1.2 µM -16% | [11]; at 3.7 µM -8% | [11]; at 11.0 µM -15% | [11]; at 33.0 µM -8% | [12]; at 1.2 µM 26% | [12]; at 3.7 µM 23% | [12]; at 11.0 µM 18% | [12]; at 33.0 µM 29% | [13]; at 1.2 µM 15% | [13]; at 3.7 µM 16% | [13]; at 11.0 µM 10% | [13]; at 33.0 µM 10% | [13]; at 100.0 µM 62% | [14]; [16] 19% | [14]; [17] 64% | [14]; at 50.0 µM 19.6% | [15]; at 1.2 µM 19% | [15]; at 3.7 µM 17% | [15]; at 11.0 µM 11% | [15]; at 33.0 µM -5% | [15]; at 100.0 µM 66%
active: [2]; at 33.0 µM 90% | [2]; at 100.0 µM 96% | [4]; at 3.7 µM 77% | [4]; [16] 73% | [4]; at 11.0 µM 93% | [4]; at 33.0 µM 95% | [4]; [17] 95% | [4]; at 50.0 µM 82.5% | [4]; at 100.0 µM 94% | [5]; at 50.0 µM 71.2% | [5]; at 100.0 µM 80% | [8]; at 100.0 µM 73% | [11]; at 100.0 µM 90% | [12]; at 100.0 µM 75%

From PubChem BioAssay (NCI)
